This note sets out measurements from PubChem BioAssay (NCI).

Among the test systems are NCI-H23 lung; NCI-H226 lung; NCI-H322M lung; HOP-62 NSCLC; NCI-H460 lung; NCI-H522 lung; A549/ATCC NSCLC; 786-0 renal; COLO 205 colon; DU-145 prostate; K-562 leukemia; MALME-3M melanoma; MDA-MB-231 breast; RXF 393 renal; SF-268 CNS; SF-295 CNS; SF-539 CNS; UACC-257 melanoma; M14 melanoma.
Holding throughout (assay): NCI-60 one-dose screen, 48 h (100 = growth as untreated, 0 = no growth, -100 = all killed)
Settings in all cases: 10 µM

This is part of a sample that, as a whole, favours compounds with a hit. Of some 83,000 tested, about 20% had one in any assay.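 Treatment: one concentration, 48 hours, 96-well format. Scoring: percent growth, with anything below 10 considered active.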 Unmarked numbers belong to inactive results. The source made the active and inactive calls.

Turning to `CC1CCCC(CC(N)=O)CC1` (centres undefined), the growth is 102% with NCI-H23 lung; 98.7% in the test with NCI-H226 lung; 112% in the test on NCI-H322M lung; 94.9% in the test on HOP-62 NSCLC; 98.8% in the test with NCI-H460 lung; 88.1% in the test on NCI-H522 lung. In addition, the growth is 92.8% with A549/ATCC NSCLC; 110% in the test with 786-0 renal; 107% in the test with COLO 205 colon; 117% with DU-145 prostate; 94.3% in the test on K-562 leukemia; 107% in the test on MALME-3M melanoma. Moreover, the growth in the test with MDA-MB-231 breast is 103%; in the test with RXF 393 renal, 117%; in the test on SF-268 CNS it was 104%; with SF-295 CNS it was 89.4%; in the test on SF-539 CNS, 98.4%; in the test on UACC-257 melanoma, 104%. For the same molecule, the growth in the test with M14 melanoma was 108%.

`COC(=O)c1cccc(Br)c1`: the growth was 102% in the test on NCI-H23 lung; 106% in the test on NCI-H226 lung; 97.5% in the test with NCI-H322M lung; 92% in the test on HOP-62 NSCLC; 109% in the test on NCI-H460 lung; 102% in the test with NCI-H522 lung. Further, the growth in the test with A549/ATCC NSCLC is 116%; in the test on 786-0 renal, 110%; with COLO 205 colon it was 121%; in the test on DU-145 prostate, 111%; in the test with K-562 leukemia, 121%; in the test on MALME-3M melanoma it was 111%. Further, the growth in the test with MDA-MB-231 breast was 111%; in the test with RXF 393 renal it was 146%; with SF-268 CNS it was 108%; in the test with SF-295 CNS, 102%; in the test with SF-539 CNS, 98.7%; in the test with UACC-257 melanoma it was 112%. The growth with M14 melanoma was 101%.

On to `CC1SC(N)=NC1=O` (centres undefined), for which the growth is 94.8% in the test with NCI-H23 lung; 107% in the test on NCI-H226 lung; 114% in the test on NCI-H322M lung; 79.5% with HOP-62 NSCLC; 115% in the test on NCI-H460 lung; 97.5% with NCI-H522 lung. Besides, the growth was 102% in the test on A549/ATCC NSCLC; 95.3% with 786-0 renal; 138% in the test on COLO 205 colon; 117% in the test with DU-145 prostate; 112% with K-562 leukemia; 108% in the test with MALME-3M melanoma. Moreover, the growth was 112% with MDA-MB-231 breast; 120% in the test with RXF 393 renal; 110% with SF-268 CNS; 102% in the test with SF-295 CNS; 106% in the test with SF-539 CNS; 110% in the test with UACC-257 melanoma. For the same molecule, the growth with M14 melanoma is 103%.

As for `NCC(=O)CCC(=O)O`, the growth is 93.8% in the test with NCI-H23 lung; 99.2% in the test on NCI-H226 lung; 107% with NCI-H322M lung; 99.1% with HOP-62 NSCLC; 115% in the test on NCI-H460 lung; 107% in the test on NCI-H522 lung. Besides, the growth with A549/ATCC NSCLC is 99.1%; in the test with 786-0 renal it was 103%; in the test on COLO 205 colon, 116%; with DU-145 prostate, 121%; in the test with K-562 leukemia it was 109%; in the test with MALME-3M melanoma it was 101%. For the same molecule, the growth in the test on MDA-MB-231 breast is 107%; in the test on RXF 393 renal, 98.3%; with SF-268 CNS, 101%; in the test with SF-295 CNS it was 106%; in the test on SF-539 CNS, 110%; in the test on UACC-257 melanoma it was 105%. Further, the growth in the test with M14 melanoma is 113%.

Take `O=C1Cc2cc(O)ccc2O1`: the growth with NCI-H23 lung is 111%; in the test on NCI-H226 lung, 103%; in the test with NCI-H322M lung, 94.5%; with HOP-62 NSCLC, 101%; in the test on NCI-H460 lung it was 111%; in the test on NCI-H522 lung, 88.4%. In addition, the growth was 98.7% with A549/ATCC NSCLC; 103% with 786-0 renal; 117% in the test with COLO 205 colon; 118% with DU-145 prostate; 96.6% in the test on K-562 leukemia; 92.5% in the test on MALME-3M melanoma. Moreover, the growth is 106% in the test with MDA-MB-231 breast; 114% in the test with RXF 393 renal; 106% in the test with SF-268 CNS; 160% with SF-295 CNS; 101% in the test with SF-539 CNS; 103% in the test on UACC-257 melanoma. Besides, in the test with M14 melanoma, the growth is 98.9%.

For the molecule `C#CC(C(C)C)N(CCO)CCCC` (centres undefined), the growth with NCI-H23 lung was 120%; in the test on NCI-H226 lung, 96.6%; in the test with NCI-H322M lung, 107%; with HOP-62 NSCLC it was 98.8%; in the test on NCI-H460 lung, 101%; with NCI-H522 lung it was 107%. In addition, the growth is 95.8% in the test on A549/ATCC NSCLC; 108% in the test with 786-0 renal; 108% in the test on COLO 205 colon; 112% in the test on DU-145 prostate; 102% with K-562 leukemia; 116% with MALME-3M melanoma. For the same molecule, the growth in the test with MDA-MB-231 breast is 113%; with RXF 393 renal, 100%; in the test on SF-268 CNS it was 102%; with SF-539 CNS, 90.4%; with UACC-257 melanoma it was 97.4%; with M14 melanoma, 108%.

With `C=C[Si](OC(C)=O)(OC(C)=O)OC(C)=O`, the growth with NCI-H23 lung was 106%; in the test with NCI-H226 lung, 111%; in the test with NCI-H322M lung, 87.6%; with HOP-62 NSCLC, 89.5%; in the test on NCI-H460 lung it was 103%; in the test with NCI-H522 lung, 88.7%. Also, the growth was 104% with A549/ATCC NSCLC; 98.5% in the test with 786-0 renal; 107% in the test on COLO 205 colon; 116% in the test with DU-145 prostate; 98.7% with K-562 leukemia; 85.6% in the test with MALME-3M melanoma. For the same molecule, the growth in the test with MDA-MB-231 breast was 118%; in the test with RXF 393 renal, 117%; with SF-268 CNS, 99.4%; in the test on SF-295 CNS, 96.9%; with SF-539 CNS it was 96.8%; in the test with UACC-257 melanoma, 105%. In the test with M14 melanoma, the growth was 99.5%.

With `Oc1ccc2c(c1)OCC1(O)Cc3cc(O)c(O)cc3C21` (centres undefined), the growth in the test with NCI-H23 lung was 86.9%; in the test on NCI-H226 lung, 98.2%; with NCI-H322M lung it was 103%; in the test with HOP-62 NSCLC, 82.2%; with NCI-H460 lung, 112%; in the test on NCI-H522 lung, -34.1% (active). The growth with A549/ATCC NSCLC was 93.7%; in the test on 786-0 renal, 95.2%; with COLO 205 colon, 165%; in the test with DU-145 prostate, 99.1%; with K-562 leukemia, 20.7%; in the test on MALME-3M melanoma it was 88.8%. In addition, the growth with MDA-MB-231 breast was 93.2%; in the test with RXF 393 renal, 89.1%; in the test on SF-268 CNS, 96.8%; in the test with SF-295 CNS, 97.1%; in the test with SF-539 CNS it was 91.7%; with UACC-257 melanoma, 96.6%. Also, in the test on M14 melanoma, the growth is 90.6%.

Consider `Cc1ccccc1C1N=C2Oc3ccccc3C=C2C(=O)N1` (centres undefined), for which the growth in the test with NCI-H23 lung is 48.7%; with NCI-H226 lung it was 3.49% (active); in the test on NCI-H322M lung, 37.4%; in the test with HOP-62 NSCLC, 33.3%; in the test with NCI-H460 lung, 30.6%; in the test with NCI-H522 lung it was -32.7% (active). The growth in the test on A549/ATCC NSCLC is 33.5%; in the test on 786-0 renal it was 37.8%; with COLO 205 colon, 0.577% (active); in the test with DU-145 prostate, 20.4%; in the test on K-562 leukemia it was 24.2%; in the test with MALME-3M melanoma it was 51.8%. Moreover, the growth with MDA-MB-231 breast was 32.5%; with RXF 393 renal it was -4.6% (active); with SF-268 CNS, 53.7%; in the test with SF-539 CNS, -5.32% (active); with UACC-257 melanoma, 56.2%; in the test with M14 melanoma it was -24.7% (active).
